PubChem BioAssay (NCATS)
Results filed as inconclusive are left out. A call without a number means that no potency is given here. Calls of active or inactive are those of the source. Unless noted, calls come from the whole dose curve; as a rule, active = well fitted curve in the direction sought with a large enough effect; inconclusive = small, poorly fitted or top-dose-only effect, or another doubt; inactive = no such curve, though single readings can be large; an effect the other way counts as inactive or inconclusive.

Key:
[1] = Cytometric Cell-Based qHTS for Inhibitors of the mTORC1 Signaling Pathway in MEF (Tsc2-/-, p53-/-) Cells (AID 2660);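 note: percent of cells above a phospho-rpS6 to PI ratio cutoff in each well; series mostly up to about 38 µM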
How it was run: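 Cells are plated, treated with compound for 24 hrs at 37 degree Celsius, then fixed, blocked and immunostained for phospho-rpS6 Ser235/236. Propidium iodide counterstain follows. Per-well % positive cells is derived from the PI-normalized phospho-S6 signal.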

[2] = High Content Imaging Cell-Based qHTS for Inhibitors of the mTORC1 Signaling Pathway in MEF (Tsc2-/-, p53-/-) Cells (AID 2666);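 note: percent of cells scored positive for phospho-rpS6 Ser235/236 immunostaining by imaging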
How it was run: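 Read-out: % positive cells per well, with thresholds from highest- and lowest-signal wells, based on phospho-rpS6 (Ser235/236) intensity normalized to Hoechst nuclear stain. Cells: Tsc2-/-, p53-/- MEFs carrying empty vector; compound 24 hrs, 37 degree Celsius.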

[3] = High Content Imaging Cell-Based qHTS for Inhibitors of the mTORC1 Signaling Pathway in MEF Cells (AID 2667); note: potency is the fitted concentration of half-maximal effect
How it was run: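 MEF (Tsc2-/-, p53-/-, WT Tsc2 re-expressed); cpd 24 h, 37 °C; PFA fix; Alexa-488 anti-p-rpS6 Ser235/236, PI, Hoechst; IN Cell imaging; Hoechst/Alexa-488 intensity ratio; % active cells, thresholds set from rapamycin and DMSO wells.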

[4] = Cytometry Cell-Based qHTS for Inhibitors of the mTORC1 Signaling Pathway in MEF cells (AID 2668); note: potency is the fitted concentration of half-maximal effect
How it was run: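 Phospho-rpS6 (Ser235/236) immunofluorescence over PI signal, scored as % positive cells using thresholds from 7.5 nM rapamycin and DMSO wells, after 24 h compound exposure of WT-Tsc2-rescued Tsc2-/-, p53-/- MEFs. PI cell count recorded for viability.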

[5] = molecular target: Ubiquitin carboxyl-terminal hydrolase 2 (Homo sapiens) (UniProt O75604); test: qHTS Validation Assay for Inhibitors of Ubiquitin-specific Protease USP2a Using CHOP2 as the Reporter (AID 463106)
How it was run: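 USP2 core (10nM final) was preincubated with compound for 30min at RT in 20mM Tris-HCl pH 8.0, 2mM CaCl2, 2mM beta-mercaptoethanol, 0.05% CHAPS. Ub-CHOP2 and reporter substrate (25nM each) were added, and fluorescence (Ex 485/Em 531nm) was read after 60min.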

[6] = molecular target: DNA polymerase III PolC-type (Bacillus subtilis (strain 168)) (UniProt P13267); test: qHTS Validation Assay for the Inhibitors of DNA Replication in Gram-Positive Bacteria (AID 485295); note: potency is the fitted concentration of half-maximal effect
How it was run: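 Double-stranded DNA product detected by PicoGreen fluorescence after EDTA quench. Compound incubated with B. subtilis holoenzyme (PolC, beta subunit, SSB, primase) before substrate addition; primed replication of M13Gori with dNTPs and NTPs at room temperature; DMSO defines 0% inhibition.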

[7] = molecular target: Tumor susceptibility gene 101 protein (Homo sapiens) (UniProt Q99816); test: qHTS Validation Assay for Iinhibitors of HIV-1 Budding by Blocking the Interaction of PTAP/TSG101 (AID 485342; calls by dose curve)
How it was run: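 Fluorescence polarization of 50 nM FITC-PTAP peptide bound to 10 uM Tsg101 binding domain was read after 20 min room-temperature incubation with compounds, in 10 mM HEPES pH 7.5, 0.15 M NaCl, 0.01% Tween 20.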

[8] = qHTS Validation Assay to Find Inhibitors of Chronic Active B-Cell Receptor Signaling (AID 485345; active = well fitted curve in the direction sought with a large enough effect in the main read-out, with a control signal flat, not every such curve was filed as active)
How it was run: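 TMD8 ABC-DLBCL cells with dox-inducible green luciferase–IκBα fusion and red native luciferase; compounds 46 uM–3 nM, 4 h at 37C with doxycycline in 0.5% FBS IMDM. Green/red ratio normalized to basal and 10 uM MG-132.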

[9] = Validation screen for small molecules that induce DNA re-replication in MCF 10A normal breast cells (AID 463097); note: nearly all actives have a fitted effect of over 60% in size
How it was run: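 Read-out is Hoechst total nuclear intensity by fluorescence scanning imager, flagging increased high-DNA-content nuclei. Compounds were incubated with MCF 10A cells for 48 hr (37 C, 5% CO2) before 40 min staining.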

Chain of Tumor susceptibility gene 101 protein (Homo sapiens) (Q99816 whole entry, looked up, the tested form may be a part): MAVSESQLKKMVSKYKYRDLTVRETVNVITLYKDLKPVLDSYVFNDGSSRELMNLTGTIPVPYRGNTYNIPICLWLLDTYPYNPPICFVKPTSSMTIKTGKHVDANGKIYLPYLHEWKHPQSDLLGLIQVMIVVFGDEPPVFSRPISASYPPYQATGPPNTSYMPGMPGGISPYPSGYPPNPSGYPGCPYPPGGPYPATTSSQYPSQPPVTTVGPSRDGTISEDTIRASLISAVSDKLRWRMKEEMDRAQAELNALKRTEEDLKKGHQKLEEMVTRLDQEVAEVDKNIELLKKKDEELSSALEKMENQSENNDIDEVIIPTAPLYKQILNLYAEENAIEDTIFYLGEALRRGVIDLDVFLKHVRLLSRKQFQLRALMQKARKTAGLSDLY
Chain of Ubiquitin carboxyl-terminal hydrolase 2 (Homo sapiens) (O75604 whole entry, looked up): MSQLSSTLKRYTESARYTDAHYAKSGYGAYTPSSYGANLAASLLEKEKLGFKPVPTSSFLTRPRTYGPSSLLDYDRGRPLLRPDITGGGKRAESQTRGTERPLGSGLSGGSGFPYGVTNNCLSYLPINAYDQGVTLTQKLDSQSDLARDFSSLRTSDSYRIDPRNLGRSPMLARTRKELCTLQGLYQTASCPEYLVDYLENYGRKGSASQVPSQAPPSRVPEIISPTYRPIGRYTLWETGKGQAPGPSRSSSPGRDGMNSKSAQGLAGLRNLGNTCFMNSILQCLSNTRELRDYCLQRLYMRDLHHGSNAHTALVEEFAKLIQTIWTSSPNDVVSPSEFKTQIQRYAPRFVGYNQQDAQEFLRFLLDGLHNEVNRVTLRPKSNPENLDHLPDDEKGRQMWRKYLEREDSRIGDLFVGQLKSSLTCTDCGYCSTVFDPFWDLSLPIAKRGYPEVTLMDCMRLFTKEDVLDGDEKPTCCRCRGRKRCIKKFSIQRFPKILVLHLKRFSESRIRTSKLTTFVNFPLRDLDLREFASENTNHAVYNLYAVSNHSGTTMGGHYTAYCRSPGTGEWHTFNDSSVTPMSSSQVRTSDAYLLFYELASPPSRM
Chain of DNA polymerase III PolC-type (Bacillus subtilis (strain 168)) (P13267 whole entry, looked up): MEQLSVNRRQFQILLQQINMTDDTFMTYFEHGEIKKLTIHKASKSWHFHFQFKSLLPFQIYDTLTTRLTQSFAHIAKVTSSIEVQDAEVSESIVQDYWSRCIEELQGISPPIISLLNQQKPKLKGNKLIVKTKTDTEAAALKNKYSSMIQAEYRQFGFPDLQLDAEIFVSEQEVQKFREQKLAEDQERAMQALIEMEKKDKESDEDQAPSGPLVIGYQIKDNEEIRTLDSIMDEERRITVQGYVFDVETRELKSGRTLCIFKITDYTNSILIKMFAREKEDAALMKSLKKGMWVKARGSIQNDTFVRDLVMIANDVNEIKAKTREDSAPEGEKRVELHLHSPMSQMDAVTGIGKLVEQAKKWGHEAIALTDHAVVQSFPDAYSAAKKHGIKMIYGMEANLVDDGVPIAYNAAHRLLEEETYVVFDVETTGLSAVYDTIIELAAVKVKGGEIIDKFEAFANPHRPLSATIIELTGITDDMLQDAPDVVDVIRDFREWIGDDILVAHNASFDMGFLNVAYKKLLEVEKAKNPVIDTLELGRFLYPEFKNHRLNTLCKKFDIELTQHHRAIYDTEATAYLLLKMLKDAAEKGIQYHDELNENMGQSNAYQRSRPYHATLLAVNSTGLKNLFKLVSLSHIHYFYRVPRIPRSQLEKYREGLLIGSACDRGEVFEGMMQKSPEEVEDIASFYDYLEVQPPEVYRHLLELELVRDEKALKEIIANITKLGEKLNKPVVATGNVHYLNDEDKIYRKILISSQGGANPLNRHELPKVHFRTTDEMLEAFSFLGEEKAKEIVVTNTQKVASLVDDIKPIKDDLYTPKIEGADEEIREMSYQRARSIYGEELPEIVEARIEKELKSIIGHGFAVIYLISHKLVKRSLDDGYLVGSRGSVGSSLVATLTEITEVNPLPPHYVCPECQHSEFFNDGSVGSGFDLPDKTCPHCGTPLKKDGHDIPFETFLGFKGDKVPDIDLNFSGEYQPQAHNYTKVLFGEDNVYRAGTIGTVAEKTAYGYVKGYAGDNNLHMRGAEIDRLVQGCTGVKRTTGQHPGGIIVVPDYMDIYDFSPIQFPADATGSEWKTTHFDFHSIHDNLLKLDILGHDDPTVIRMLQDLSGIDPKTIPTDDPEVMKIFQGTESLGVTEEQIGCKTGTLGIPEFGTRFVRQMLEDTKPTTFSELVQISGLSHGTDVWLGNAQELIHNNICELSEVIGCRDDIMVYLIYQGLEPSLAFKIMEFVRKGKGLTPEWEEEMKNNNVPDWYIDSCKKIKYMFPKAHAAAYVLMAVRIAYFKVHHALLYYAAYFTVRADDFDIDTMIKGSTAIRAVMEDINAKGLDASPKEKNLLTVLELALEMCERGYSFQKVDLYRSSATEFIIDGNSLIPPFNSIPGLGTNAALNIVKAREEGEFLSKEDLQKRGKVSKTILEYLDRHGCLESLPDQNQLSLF

Row | Compound | outcome [1] | Potency [2] | Potency [3] | Potency [4] | Potency [5] | Potency [6] | outcome [7] | outcome [8] | Potency [9]
1 | CCCn1c(=O)c2[nH]c(C3CCCC3)nc2n(CCC)c1=O | inactive | inactive | inactive | inactive | inactive | inactive | inactive |  | 
2 | CCCCCCCCCC[Si](C)(C)CCC(=O)NC(Cc1ccc(C)cc1)c1ccccc1 (stereo not given) | inactive | inactive | inactive | inactive | inactive | inactive | inactive | inactive | 
3 | NC(Cc1cccc(-c2ccccc2CP(=O)(O)O)c1)C(=O)O (stereo not given) | inactive | inactive | inactive | inactive |  |  | inactive | inactive | inactive
4 | O=c1ccc2c(OCCCCc3ccccc3)c3ccoc3cc2o1 | inactive | inactive | inactive | inactive | inactive | inactive | inactive |  | 
5 | O=c1[nH]ccc2c(O)cccc12 | inactive | inactive | inactive | inactive | inactive | inactive | inactive | inactive | 
6 | OC[C@H]1O[C@H](n2cnc3c(N[C@H]4CCC[C@@H]4O)ncnc32)[C@H](O)[C@@H]1O | inactive | inactive | inactive | inactive | inactive | inactive |  |  | 
7 | NC[C@@H]1O[C@H](c2ccccc2)Cc2c1ccc(O)c2O | inactive | inactive | inactive | inactive | inactive | inactive | inactive | inactive | 
8 | N[C@H](C(=O)O)c1cc(O)cc(O)c1 | inactive | inactive | inactive | inactive | inactive |  |  | inactive | 
9 | CC(=O)N[C@@H](Cc1c[nH]c2ccccc12)C(=O)OCc1cc(C(F)(F)F)cc(C(F)(F)F)c1 | inactive | inactive | inactive | inactive |  | inactive | inactive | inactive | 
10 | COc1ccc(CCn2nnnc2C2(c3ccc(C)cc3)CC2)cc1 | inactive | inactive | inactive | inactive | inactive |  |  | inactive | 
11 | CCc1ccc2c(-c3cccc(Cl)c3)nc(=O)n(CC)c2n1 | inactive | inactive | inactive | inactive |  | inactive | inactive |  | 
12 | CC[n+]1c(/C=C/C=C2/N(C)c3ccccc3C2(C)C)sc2ccccc21 | inactive | inactive | 0.0521 µM (active) | 0.0826 µM (active) |  | inactive |  |  | 
13 | O=C(O)CCC/C=C\C[C@@H]1[C@@H](/C=C/[C@H](O)C2Cc3ccccc3C2)[C@@H](F)C[C@@H]1O | inactive | inactive | inactive | inactive | inactive |  | inactive | inactive | 
14 | Nc1ncnc2c1nc(Sc1ccc(Cl)cc1)n2[C@H]1OC2COP(=O)(O)O[C@@H]2C1O (stereo not given in full) | inactive | inactive | inactive | inactive | inactive |  | inactive |  | 
15 | O=C(OCCN1CCOCC1)C1(c2ccccc2)CCCCC1 | inactive | inactive | inactive | inactive | inactive | inactive | inactive | inactive | 
16 | O=S(=O)(c1cccc2c(Cl)cccc12)N1CCCNCC1 | inactive | inactive | inactive | inactive | inactive | inactive | inactive | inactive | 
17 | Nc1ccc(-c2ccc3ccccc3n2)cc1 | inactive | inactive | inactive | inactive | inactive | inactive | inactive | inactive | 
18 | CSc1nc(N)c2ncn([C@@H]3O[C@H](COP(=O)(O)OP(=O)(O)O)C(O)[C@H]3O)c2n1 (stereo not given in full) | inactive | inactive | inactive | inactive | inactive |  | inactive |  | 
19 | N=C(N)c1ccc(N)cc1 | inactive | inactive | inactive | inactive | inactive | inactive | inactive | inactive | 
20 | O=C(O)c1cc(=O)cc(C(=O)O)[nH]1 | inactive | inactive | inactive | inactive | inactive | inactive | inactive | inactive | 
21 | CN(C)CCCc1cc(C(=O)Nc2ccc(-c3ccncc3)cc2)ccc1O | inactive | inactive | inactive | inactive |  | inactive | inactive |  | 
22 | CCN(c1nc(N)c(C(=O)N=C(N)N)nc1Cl)C(C)C | inactive | inactive | inactive | inactive | inactive | inactive | inactive | inactive | 
23 | N[C@H](C(=O)O)[C@H](Cc1ccccc1)C(=O)O | inactive | inactive | inactive | inactive | inactive | inactive |  | inactive | 
24 | CC(=O)SC1CC2=CC(=O)CC[C@]2(C)C2CC[C@@]3(C)C(CC[C@@]34CCC(=O)O4)C12 (stereo not given in full) | inactive | inactive | inactive | inactive | inactive |  | inactive | inactive | 
25 | c1ccc(C(NCCNC(c2ccccc2)c2ccccc2)c2ccccc2)cc1 | inactive | inactive | 13.1 µM (active) | 18.5 µM (active) |  | inactive | inactive |  | 
26 | Nc1ncnc2c1nc(Br)n2C1OC2COP(=O)(O)O[C@@H]2C1O (stereo not given in full) | inactive | inactive | inactive | inactive | inactive | inactive | inactive | inactive | 
27 | COc1cc(/C=C(\C#N)C(=O)Nc2nnc(C(F)(F)F)s2)ccc1OCc1ccc(C(F)(F)F)cc1C(F)(F)F | inactive | inactive | inactive | inactive |  | 10.6 µM (active) |  |  | 
28 | C[C@H](NC(=O)/C(C#N)=C/c1ccc(O)c(O)c1)c1ccccc1 | inactive | inactive | inactive | inactive | inactive | inactive | inactive | inactive | 
